# Measurements: PubChem BioAssay (NCI)
# About 83,000 compounds went through this panel and 20% of them were active in at least one assay; those are over-represented in the sample as a whole.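 48-hour exposure, single concentration, 96-well plates; percent growth endpoint where 0 means no net growth. Active: below 10.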 Unmarked numbers belong to inactive results. Active and inactive are the calls of the source.
# Key:
# Test in all cases: NCI-60 one-dose screen, 48 h (100 = growth as untreated, 0 = no growth, -100 = all killed)
# NCI-H23 lung = conditions: 10 µM unless noted
# NCI-H226 lung = conditions: 10 µM unless noted
# NCI-H322M lung = conditions: 10 µM unless noted
# HOP-62 NSCLC = conditions: 10 µM unless noted
# NCI-H460 lung = conditions: 10 µM unless noted
# 786-0 renal = conditions: 10 µM unless noted
# MDA-MB-231 breast = conditions: 10 µM unless noted
# SF-268 CNS = conditions: 10 µM unless noted
# SF-539 CNS = conditions: 10 µM unless noted
# HCT-15 colon = conditions: 10 µM
# U251 CNS = conditions: 10 µM unless noted
# PC-3 prostate = conditions: 10 µM unless noted
# SK-MEL-28 melanoma = conditions: 10 µM unless noted
# SN12C renal = conditions: 10 µM unless noted
# HS 578T breast = conditions: 10 µM unless noted
# NCI/ADR-RES ovarian = conditions: 10 µM unless noted
# SW-620 colon = conditions: 10 µM unless noted
# MCF7 breast = conditions: 10 µM unless noted
# HCT-116 colon = conditions: 10 µM unless noted
# KM12 colon = conditions: 10 µM unless noted
Compound,growth (NCI-H23 lung),growth (NCI-H226 lung),growth (NCI-H322M lung),growth (HOP-62 NSCLC),growth (NCI-H460 lung),growth (786-0 renal),growth (MDA-MB-231 breast),growth (SF-268 CNS),growth (SF-539 CNS),growth (HCT-15 colon),growth (U251 CNS),growth (PC-3 prostate),growth (SK-MEL-28 melanoma),growth (SN12C renal),growth (HS 578T breast),growth (NCI/ADR-RES ovarian),growth (SW-620 colon),growth (MCF7 breast),growth (HCT-116 colon),growth (KM12 colon)
CCC(/C=C(C)/C=C/C(=O)c1c(O)c(-c2ccc(O)cc2)c[nH]c1=O)CO (stereo not drawn),98.4%,106%,96%,98%,93.4%,87.6%,111%,45.1%,77.4%,91.6%,67.6%,27.7%,105%,91.7%,83.8%,96.2%,100%,88.7%,80.1%,47%
C/C(=C\c1cc(C(F)(F)F)n(-c2ccc(N)cc2)n1)[C@@H]1C[C@@H]2O[C@]2(C)CCC[C@H](C)[C@H](O)[C@@H](C)C(=O)C(C)(C)[C@@H](O)CC(=O)O1,24.4%,38.9%,22.2%,19.2%,3.04% (active),8.49% (active),0.97% (active),6.48% (active),-18.5% (active),9.88% (active),3.19% (active),9.42% (active),39.1%,23.1%,-11.5% (active),7.67% (active),26.5%,7.93% (active),5.82% (active),5.68% (active)
COc1cc(C2(C#N)CCN(C)CC2)cc(OC)c1OC,104%,110%,129%,103%,102%,102%,98.8%,90.9%,111%,97.2%,101%,97.5%,106%,103%,100%,104%,97.3%,95.7%,91.8%,100%
CNc1ccc(C(=O)CC(O)CCC(C)C2OC(=O)CC(O)CC(=O)CC(O)CC(O)CC(O)CC(O)CC3(O)CC(O)C(C(=O)OC)C(CC(O[C@@H]4O[C@H](C)[C@@H](O)[C@H](N)[C@@H]4O)/C=C/C=C/C=C/C=C/C=C/C=C/C=C/C2C)O3)cc1 (stereo partly drawn),-54.5% (active),-37.7% (active),1.05% (active),-25.9% (active),3.55% (active),-20.1% (active),-0.509% (active),-5.42% (active),72.4%,41.8%,23.8%,15%,-89.1% (active),-81.3% (active),6.91% (active),-35.9% (active),37%,8.58% (active),-16.4% (active),7.61% (active)
[O]=[Sn]([CH]1CCCCC1)[CH]1CCCCC1,-93.5% (active),-74% (active),-96.7% (active),-91.8% (active),-85.8% (active),-97.6% (active),-78.3% (active),-98.9% (active),-92.5% (active),-78.1% (active),-85.2% (active),-91.2% (active),-94.8% (active),-80.5% (active),-19.5% (active),-83.2% (active),-86.8% (active),-88% (active),-97.5% (active),-94% (active)
CO[C@@H]1[C@H](OC(=O)NC(=O)CCl)CC[C@]2(CO2)[C@H]1[C@@]1(C)O[C@@H]1CC=C(C)C,64.1%,72.7%,59.8%,64.4%,23.5%,70.4%,79.9%,71.5%,87.6%,30%,5.86% (active),20.2%,,72.3%,61.2%,75.9%,49.4%,26.9%,43.8%,36.3%
Cc1cc(C)nc(C)c1.[Cl][Hg][Cl],98.9%,120%,91.5%,102%,101%,104%,118%,102%,103%,101%,91.6%,95.4%,94%,104%,108%,102%,105%,82.7%,108%,96.2%
CCOC(=O)c1cnc(SCc2ccc(Cl)c(Cl)c2)nc1N1CC1,51.1%,75.6%,69.7%,64.9%,41%,60%,51.7%,74.9%,44.1%,33.7%,49%,51.2%,88.5%,58.4%,59.3%,25.2%,33.8%,29.3%,23.5%,50.5%
Cc1ccccc1O,105%,97%,114%,95.4%,117%,105%,115%,109%,104%,106%,105%,96.4%,111%,105%,132%,100%,112%,119%,103%,106%
S=P(N1CCCCCC1)(N1CC1)N1CC1,102%,106%,121%,94.8%,107%,103%,96.4%,96.8%,102%,118%,106%,93.7%,116%,96.2%,122%,104%,108%,94%,99.8%,105%
O=C(/C=C/c1ccccc1)N[C@@H](CO)Cc1cnc[nH]1,113%,94%,101%,101%,105%,103%,98.9%,101%,95.6%,98.6%,101%,97.9%,99.4%,105%,116%,98%,106%,98.7%,109%,105%
CCOCC1(CCc2ccccc2)C(=O)NC(=S)NC1=O,94%,106%,114%,104%,113%,102%,100%,102%,99.9%,107%,101%,104%,117%,100%,106%,105%,109%,103%,101%,110%
N#C[Se]CCCNS(=O)(=O)C1CC2C=CC1C2 (stereo not drawn),-37.5% (active),-66.5% (active),-19.9% (active),-71.6% (active),-18.3% (active),-87.4% (active),-71.8% (active),-55.7% (active),-77.9% (active),-1.27% (active),-76.6% (active),-19.2% (active),-15.3% (active),-25.6% (active),-25.9% (active),-3.8% (active),1.26% (active),2.16% (active),-31.9% (active),-5.35% (active)
CCC(C)/C=C(C)/C=C/C(=O)c1c(O)c(-c2ccc(O)cc2)c[nH]c1=O (stereo not drawn),64.6%,91.5%,59.3%,60.8%,31.6%,49.7%,70%,33.3%,61.7%,38.8%,40.9%,45%,91%,60.5%,52.7%,33.5%,39.6%,18.6%,39%,40.6%
CC1(C)N=C(N)N=C(N)N1c1ccc(CCC(=O)Nc2cccc(S(=O)(=O)F)c2)cc1,63.8%,89%,79%,82.8%,27.7%,58%,104%,51.6%,39.4%,81.9%,42.3%,24.5%,103%,46.5%,121%,,52.3%,54.6%,41.3%,75%
ClCCN(CCCl)c1nc(Cl)c(C2CC(c3ccccc3)=NN2c2ccccc2)s1 (stereo not drawn),86.8%,83.3%,86.9%,79.5%,89.1%,91.7%,88.1%,88.9%,102%,101%,86.1%,75.8%,98.6%,90.4%,87.4%,103%,86%,91.6%,78.3%,98.3%
